# From PubChem BioAssay
# Active and inactive are the calls of the source.
# Experiments:
# [1] = optical density shifts of acrAB sulA E. coli – strain DRC41, OD650, 48 h, E. coli filamentation inducer project, primary screen (AID 1152); conditions: higher = more signal, called active from +8 up or from −8 down;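 note: E. coli MC1000 strain DRC41 lacking acrAB efflux pump and sulA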
# [2] = probe aLefty1 binding on compound microarray – biochemical, small-molecule microarray, 635/667 nm fluorescence, primary screen (AID 1153); conditions: higher = more signal;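 note: score merges spot fluorescence with signal-to-noise ratio from the scanned slide images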
# [3] = plasmodial surface anion channel blockers, osmotic lysis – cell-based, P. falciparum Indochina, OD700, 1 h, primary screen (AID 1154); conditions: P. falciparum Indochina infected RBC osmotic lysis, higher = more signal, called active from +8 up or from −8 down
# [4] = plasmodial surface anion channel blockers, osmotic lysis – cell-based, P. falciparum Indochina, OD700, 2 h, primary screen (AID 1155);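 note: lysis reports solute entry through the parasite surface anion channel PSAC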; conditions: P. falciparum Indochina infected erythrocytes, higher = more signal, called active from +8 up or from −8 down
# [5] = changes in parasitized red cell lysis, either direction – P. falciparum Indochina, OD700, 3 h, PSAC antagonist project, primary screen (AID 1156); conditions: P. falciparum-infected erythrocytes, osmotic lysis, higher = more signal, called active from +8 up or from −8 down
# [6] = plasmodial surface anion channel blockers, osmotic lysis – cell-based, P. falciparum Indochina, OD700, 18 h, primary screen (AID 1157); conditions: P. falciparum Indochina infected erythrocytes, osmotic lysis OD700, 18 h; higher = more signal, called active from +8 up or from −8 down
# [7] = S6 kinase pathway phospho-S6 level changes – cell-based, A549, cytoblot, luminescence, serum-stimulated, primary screen (AID 1158); conditions: 5 h, higher = more signal;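 note: serum-stimulated A549 lung adenocarcinoma cells; signal is phosphorylated S6 detected by cytoblot immunostaining with HRP secondary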
# [8] = target: NADPH oxidase 2 (Homo sapiens) (UniProt P04839); assay: compounds shifting NOX2 Amplex Red fluorescence – cell-based, HEK293-NOX2, PMA-stimulated, NOX inhibitor project, primary screen (AID 1159); conditions: 45 min, higher = more signal, called active from +8 up or from −8 down; note: test concentration not given here
# Chain of NADPH oxidase 2 (Homo sapiens) (P04839 whole entry, looked up): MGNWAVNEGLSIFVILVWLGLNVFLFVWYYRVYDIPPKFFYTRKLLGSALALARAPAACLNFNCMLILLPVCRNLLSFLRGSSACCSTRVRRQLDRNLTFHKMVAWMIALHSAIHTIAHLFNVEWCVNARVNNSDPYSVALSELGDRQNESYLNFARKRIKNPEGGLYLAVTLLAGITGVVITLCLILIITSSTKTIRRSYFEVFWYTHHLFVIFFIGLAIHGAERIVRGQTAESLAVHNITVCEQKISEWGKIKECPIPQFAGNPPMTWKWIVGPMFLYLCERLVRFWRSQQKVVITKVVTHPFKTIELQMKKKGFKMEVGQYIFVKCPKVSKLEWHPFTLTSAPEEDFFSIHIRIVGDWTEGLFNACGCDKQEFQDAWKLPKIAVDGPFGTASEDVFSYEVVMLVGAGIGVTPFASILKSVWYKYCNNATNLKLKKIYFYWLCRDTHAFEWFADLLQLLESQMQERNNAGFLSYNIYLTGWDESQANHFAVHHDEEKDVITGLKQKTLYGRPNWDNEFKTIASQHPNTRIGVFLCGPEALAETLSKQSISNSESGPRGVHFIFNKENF
# [9] = target: NADPH oxidase 4 (Homo sapiens) (UniProt Q9NPH5); assay: compounds shifting NOX4 Amplex Red fluorescence – cell-based, HEK293-NOX4, tetracycline-induced, NOX inhibitor project, primary screen (AID 1160); conditions: HEK293-NOX4, Amplex Red H2O2 fluorescence, 45 min; higher = more signal, called active from +8 up or from −8 down
# Chain of NADPH oxidase 4 (Homo sapiens) (Q9NPH5 whole entry, looked up): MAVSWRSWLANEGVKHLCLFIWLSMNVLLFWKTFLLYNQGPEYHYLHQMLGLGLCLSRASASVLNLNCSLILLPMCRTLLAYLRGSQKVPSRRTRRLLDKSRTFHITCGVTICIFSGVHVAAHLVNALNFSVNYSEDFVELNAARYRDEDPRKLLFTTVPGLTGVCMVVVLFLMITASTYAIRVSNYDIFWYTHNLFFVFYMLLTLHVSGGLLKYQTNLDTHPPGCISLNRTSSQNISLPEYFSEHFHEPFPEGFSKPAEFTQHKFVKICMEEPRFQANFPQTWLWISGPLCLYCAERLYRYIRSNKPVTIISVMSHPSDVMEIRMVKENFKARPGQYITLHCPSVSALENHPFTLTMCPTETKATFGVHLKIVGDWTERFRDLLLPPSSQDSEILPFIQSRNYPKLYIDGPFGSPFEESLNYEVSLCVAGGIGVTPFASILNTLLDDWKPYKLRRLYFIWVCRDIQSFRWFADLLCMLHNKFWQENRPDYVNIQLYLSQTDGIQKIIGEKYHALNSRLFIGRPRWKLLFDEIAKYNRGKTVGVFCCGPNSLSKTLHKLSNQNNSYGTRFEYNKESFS
# [10] = target: NADPH oxidase 5 (Homo sapiens) (UniProt Q96PH1); assay: compounds shifting NOX5 Amplex Red fluorescence – cell-based, HEK293-NOX5, NOX inhibitor project, primary screen (AID 1161); conditions: HEK293-NOX5, ionomycin, 45 min, higher = more signal
# Chain of NADPH oxidase 5 (Homo sapiens) (Q96PH1 whole entry, looked up): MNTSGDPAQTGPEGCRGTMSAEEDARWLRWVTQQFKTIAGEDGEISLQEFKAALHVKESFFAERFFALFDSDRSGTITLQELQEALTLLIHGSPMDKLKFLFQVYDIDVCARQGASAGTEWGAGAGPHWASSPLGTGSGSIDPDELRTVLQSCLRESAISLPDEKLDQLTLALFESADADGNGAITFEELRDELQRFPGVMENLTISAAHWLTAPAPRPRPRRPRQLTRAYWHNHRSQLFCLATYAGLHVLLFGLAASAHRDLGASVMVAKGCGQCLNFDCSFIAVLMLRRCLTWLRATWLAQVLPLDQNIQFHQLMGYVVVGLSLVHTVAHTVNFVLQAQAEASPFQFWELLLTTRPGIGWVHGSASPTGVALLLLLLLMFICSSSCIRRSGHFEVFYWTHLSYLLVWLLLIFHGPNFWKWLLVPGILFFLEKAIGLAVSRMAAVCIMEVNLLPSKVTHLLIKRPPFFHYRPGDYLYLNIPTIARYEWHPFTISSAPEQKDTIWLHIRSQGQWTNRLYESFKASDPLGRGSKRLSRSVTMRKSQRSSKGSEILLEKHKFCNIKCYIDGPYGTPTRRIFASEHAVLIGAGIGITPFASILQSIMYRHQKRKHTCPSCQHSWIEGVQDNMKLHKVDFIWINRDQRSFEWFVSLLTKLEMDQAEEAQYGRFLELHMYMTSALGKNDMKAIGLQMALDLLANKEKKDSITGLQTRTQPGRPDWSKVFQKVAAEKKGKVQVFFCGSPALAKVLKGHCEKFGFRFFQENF
# [11] = compound effects on lung adenocarcinoma cell viability – A549, calcein-AM fluorescence, 48 h, basal, profiling panel (AID 1162); conditions: higher = more signal; note: test concentration not given here
# [12] = compound effects on differentiated 3T3-L1 adipocyte viability – cell-based, 3T3-L1 adipocytes, calcein-AM fluorescence, 48 h, basal, profiling panel (AID 1163); conditions: 3T3-L1 adipocytes viability, higher = more signal; note: test concentration not given here
# [13] = compound effects on hepatocellular carcinoma cell viability – HepG2, calcein-AM fluorescence, 48 h, basal, profiling panel (AID 1164); conditions: higher = more signal; note: test concentration not given here
# [14] = compound effects on multiple myeloma cell viability – MM1S, calcein-AM fluorescence, 48 h, basal, profiling panel (AID 1165); conditions: higher = more signal; note: test concentration not given here
# [15] = calcein-AM signal in unstimulated myeloma cells – cell-based, calcein-AM fluorescence, 48 h, PK04 Diversity Set, profiling panel (AID 1166); conditions: RPMI8226 myeloma viability, higher = more signal;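 note: cells grown under basal conditions without added stimulus; test concentration not given here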
# [16] = JC-1 mitochondrial signal, unstimulated HepG2 cells – cell-based, JC-1 fluorescence, 24 h, 100 nL compound, profiling panel (AID 1167); conditions: HepG2 mitochondrial potential, higher = more signal; note: test concentration not given here
# [17] = JC-1 mitochondrial signal, unstimulated adipocytes – cell-based, JC-1 fluorescence, 3T3-L1 adipocytes, 24 h, 100 nL compound, profiling panel (AID 1168); conditions: JC-1 mitochondrial fluorescence, higher = more signal, called active from +8 up or from −8 down; note: test concentration not given here
# [18] = JC-1 mitochondrial signal, unstimulated myeloma cells – cell-based, JC-1 fluorescence, RPMI8226, 24 h, 100 nL compound, profiling panel (AID 1169); conditions: JC-1 mitochondrial potential fluorescence, higher = more signal; note: test concentration not given here
# [19] = JC-1 mitochondrial signal, unstimulated MM1S myeloma – cell-based, JC-1 fluorescence, 24 h, 100 nL compound, profiling panel (AID 1170); conditions: MM1S mitochondrial potential, higher = more signal; note: test concentration not given here
# [20] = resazurin metabolic signal in A549 cells – cell-based, resazurin fluorescence, 24 h, PK04 Diversity Set, profiling panel (AID 1171); conditions: A549 viability, higher = more signal, called active from +8 up or from −8 down; note: test concentration not given here
Compound,z-score [1],composite z-score [2],z-score [3],z-score [4],z-score [5],z-score [6],z-score [7],z-score [8],z-score [9],z-score [10],z-score [11],z-score [12],z-score [13],z-score [14],z-score [15],z-score [16],z-score [17],z-score [18],z-score [19],z-score [20]
Cc1ccc(S[C@]2(C(=O)NCCN3CCOCC3)CC(=O)N(C3CCCCC3)[C@@H]2c2ccc(CO)cc2I)cc1,0.465 (inactive),-0.174,6.63 (inactive),0.86 (inactive),1.68 (inactive),0.622 (inactive),-0.439,0.832 (inactive),0.11 (inactive),2.6,0.312,0.0138,0.293,-2.42,-2.46,2.54,0.11 (inactive),-0.457,-1.53,2.04 (inactive)
C=CCC(OC(C)=O)[C@@H]1[C@@H](N(Cc2cccc3ccccc23)C(=O)c2ccc(C)cc2)c2cc(OCCCO)ccc2N1C(=O)c1ccc2ccccc2n1 (stereo not given in full),2.18 (inactive),0.0009,1.83 (inactive),-0.623 (inactive),-1.16 (inactive),-1.37 (inactive),1.62,-0.604 (inactive),0.807 (inactive),2.44,0.375,0.694,1.14,0.823,-0.473,2.11,0.199 (inactive),0.187,-1.25,0.34 (inactive)
CC(C)CNC(=O)[C@@]1(C)c2ccccc2C(=O)N(Cc2cc(F)cc(C(F)(F)F)c2)[C@H]1c1ccc(CO)cc1,-0.144 (inactive),0.163,2.26 (inactive),0.684 (inactive),0.33 (inactive),0.253 (inactive),0.0857,-0.152 (inactive),0.261 (inactive),-0.364,-0.0148,1.32,-0.49,0.545,0.594,0.455,-0.175 (inactive),-0.638,0.0607,0.906 (inactive)
COc1ccc(CCNC(=O)[C@@H]2c3ccccc3C(=O)N(CC34CC5CC(CC(C5)C3)C4)[C@H]2c2ccc(CO)cc2)cc1,0.414 (inactive),-0.0982,5.38 (inactive),0.345 (inactive),0.68 (inactive),-0.484 (inactive),1.15,-2.37 (inactive),-1.91 (inactive),-5.14,0.263,1.63,0.463,-1.39,-0.559,1.47,-0.138 (inactive),-0.435,-0.0819,0.228 (inactive)
[N-]=[N+]=Nc1ccccc1[C@@H]1OC(c2ccc(OCCCO)cc2)=N[C@]1(Cc1ccccc1)C(N)=O,1.7 (inactive),0.0576,30.7 (active),31.3 (active),2.22 (inactive),3.17 (inactive),-0.414,0.865 (inactive),0.46 (inactive),-1.48,0.289,-0.186,0.765,-0.835,-2.14,0.308,0.119 (inactive),-0.719,-0.789,-0.199 (inactive)
[N-]=[N+]=NCc1ccccc1C[C@]1(C(=O)NCc2ccccc2)N=C(c2ccc(OCCCO)cc2)O[C@H]1c1ccccc1CN=[N+]=[N-],1.76 (inactive),1.09,18.7 (active),5.01 (inactive),2.53 (inactive),0.936 (inactive),2.34,-1.09 (inactive),0.145 (inactive),0.094,-1.42,2.15,-0.955,-1.23,-1.69,0.247,-0.158 (inactive),-0.899,-0.214,-1.09 (inactive)
CN1C(=O)[C@]2(CCC(=O)OC(C)(C)C)N=C(c3ccc(OCCCO)cc3)O[C@@H]2c2ccccc21,0.504 (inactive),0.448,33.2 (active),29.3 (active),2.63 (inactive),2.68 (inactive),-0.0426,-2.09 (inactive),-0.534 (inactive),-1.44,-0.024,0.834,-0.54,-0.964,-3.26,1.29,1.41 (inactive),-0.931,0.129,-0.877 (inactive)
COc1cc2c(cc1O)C(C1CC1)N(Cc1ccc([N+](=O)[O-])o1)CC2 (stereo not given),-1.03 (inactive),0.0446,23.7 (active),6.01 (inactive),0.359 (inactive),0.892 (inactive),0.106,-4.17 (inactive),-2.46 (inactive),-3.45,-0.37,0.393,-0.181,-0.201,0.741,-1.57,-0.0836 (inactive),-0.748,0.0309,0.533 (inactive)
